The nature of experiment [1]: ATG_E_Box_CIS: Attagene CIS-FACTORIAL HepG2 Assay for human Enhancer Box (E-box) (AID 2282936). The settings on record: HepG2 E-box cis-reporter transcription, actives raise or lower the signal. In short, it runs like this:
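DMSO served as negative control and baseline for bidirectional fitting. Human hepatoma HepG2 cells, transiently transfected with cis-reporter constructs, were dosed 24 h; reporter mRNA read by RT-PCR and capillary electrophoresis.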

Experiment [2] can be described thus: ATG_M_61_CIS: Attagene CIS-FACTORIAL HepG2 Assay for M61 Transcription Factor (Internal Marker) (AID 2282937). Particulars: HepG2 Attagene CIS-FACTORIAL M61 internal marker reporter; actives raise or lower the signal. In short, it runs like this:
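Fluorescence from labelled cDNA fragments, separated by capillary electrophoresis, quantifies reporter induction. HepG2 cells bearing transiently transfected cis-promoter MRTUs were incubated with test chemical for 24 h; DMSO defined baseline for gain/loss fitting.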

Experiment [3] can be described thus: ATG_EGR_CIS: Attagene CIS-FACTORIAL HepG2 Assay for human Early Growth Response 1 (EGR1) (AID 2282938). The settings on record: HepG2 Attagene CIS-FACTORIAL EGR reporter mRNA; actives raise or lower the signal. In short, it runs like this: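 Cell-based multiplex transcription assay: HepG2 carrying transfected cis-element reporter units, 24 h chemical treatment. Fluorescence from capillary electrophoresis of RT-PCR products gives mRNA levels; fitting is bidirectional relative to DMSO.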

A short description of experiment [4]: ATG_M_19_CIS: Attagene CIS-FACTORIAL HepG2 Assay for M19 Transcription Factor (Internal Marker) (AID 2282939). The settings on record: HepG2 Attagene CIS-FACTORIAL M19 internal marker reporter; actives raise or lower the signal. In short, it runs like this: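 HepG2 cells transiently transfected with cis-regulated multiplexed reporter units, dosed 24 h. Reporter mRNA quantified by RT-PCR and capillary electrophoresis; internal background marker fitted bidirectionally versus DMSO.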

A short description of experiment [5]: ATG_Ets_CIS: Attagene CIS-FACTORIAL HepG2 Assay for human Erythroblast Transformation Specific (ETS) (AID 2282941). The settings on record: HepG2 ETS cis-reporter transcription, actives raise or lower the signal. In short, it runs like this: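 HepG2 cells transfected with multiple cis-regulated reporter units measuring endogenous ETS-driven transcription, 24 h after dosing. Reporter mRNA quantified by RT-PCR with capillary electrophoresis; bidirectional fit relative to DMSO.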

Experiment [6] deals with Hepatocyte nuclear factor 3-beta (Homo sapiens) (UniProt Q9Y261). Briefly: ATG_FoxA2_CIS: Attagene CIS-FACTORIAL HepG2 Assay for human Forkhead box A2 (FOXA2) (AID 2282942). Particulars: HepG2 cis-reporter transcription factor activity, 24 h; actives raise or lower the signal. In short, it runs like this: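 In transiently transfected human HepG2 cells, promoter-driven reporter mRNA levels after 24 h chemical exposure are determined via RT-PCR with capillary electrophoresis. DMSO serves as baseline for bidirectional fitting.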
Hepatocyte nuclear factor 3-beta (Homo sapiens), sequence (Q9Y261 whole entry, looked up): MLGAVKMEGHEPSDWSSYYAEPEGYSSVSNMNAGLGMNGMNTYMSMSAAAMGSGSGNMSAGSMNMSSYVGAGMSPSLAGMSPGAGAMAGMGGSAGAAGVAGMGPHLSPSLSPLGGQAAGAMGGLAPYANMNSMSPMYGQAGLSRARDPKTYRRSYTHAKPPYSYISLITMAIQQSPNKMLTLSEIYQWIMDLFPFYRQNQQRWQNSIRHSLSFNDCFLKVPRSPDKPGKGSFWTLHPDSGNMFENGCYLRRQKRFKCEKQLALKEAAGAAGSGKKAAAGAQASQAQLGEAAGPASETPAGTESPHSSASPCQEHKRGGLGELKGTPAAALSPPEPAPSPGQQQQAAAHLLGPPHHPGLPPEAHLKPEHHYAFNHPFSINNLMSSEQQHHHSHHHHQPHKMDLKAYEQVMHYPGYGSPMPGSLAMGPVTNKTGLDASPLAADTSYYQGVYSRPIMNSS

A short description of experiment [7]: ATG_FoxO_CIS: Attagene CIS-FACTORIAL HepG2 Assay for human Forkhead box O (FoxO) (AID 2282943). Particulars: HepG2 Attagene cis-reporter, FoxO element, mRNA; actives raise or lower the signal. In short, it runs like this: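 Endogenous transcription factor activity read from multiplexed cis-promoter reporter transcripts in transiently transfected HepG2, 24 h after dosing. Reporter RNA measured via RT-PCR plus capillary electrophoresis of FAM-labeled products; gain or loss relative to DMSO.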

Experiment [8] can be described thus: ATG_GATA_CIS: Attagene CIS-FACTORIAL HepG2 Assay for human GATA Binding Protein (AID 2282944). The settings on record: HepG2 GATA cis-element reporter, Attagene multiplex mRNA; actives raise or lower the signal. Summed up: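 HepG2 cells transiently transfected with multiplexed cis-element reporter units measure endogenous GATA activity; after 24 h compound exposure, reporter mRNA quantified by RT-PCR and capillary electrophoresis. Changes fitted in both directions vs DMSO.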

Experiment [9] is described as follows: ATG_GLI_CIS: Attagene CIS-FACTORIAL HepG2 Assay for human Zinc Finger Protein GLI1 (AID 2282945). Particulars: HepG2, Attagene cis-factorial reporter mRNA, GLI element; actives raise or lower the signal. Summed up:
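Bidirectional curve fits relative to DMSO, using reporter mRNA levels from RT-PCR plus capillary electrophoresis. Cells were HepG2 transiently carrying cis-regulated reporter constructs, harvested 24 h after dosing.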

For experiment [10], the target named is Bile acid receptor (Homo sapiens) (UniProt Q96RI1). In words: ATG_IR1_CIS: Attagene CIS-FACTORIAL HepG2 Assay for human Nuclear Receptor Subfamily 1 Group H Member 4 (NR1H4), IR1 submotif (AID 2282946). Particulars: IR1 reporter transcription, actives raise or lower the signal. Summed up: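 Cells (human HepG2) carry transiently transfected cis-promoter reporter transcription units. Compounds are incubated 24 h, total RNA is reverse-transcribed and amplified, and labelled fragments are resolved by capillary electrophoresis. Curves use DMSO as baseline.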
Bile acid receptor (Homo sapiens), sequence (Q96RI1 whole entry, looked up, the tested form may be a part): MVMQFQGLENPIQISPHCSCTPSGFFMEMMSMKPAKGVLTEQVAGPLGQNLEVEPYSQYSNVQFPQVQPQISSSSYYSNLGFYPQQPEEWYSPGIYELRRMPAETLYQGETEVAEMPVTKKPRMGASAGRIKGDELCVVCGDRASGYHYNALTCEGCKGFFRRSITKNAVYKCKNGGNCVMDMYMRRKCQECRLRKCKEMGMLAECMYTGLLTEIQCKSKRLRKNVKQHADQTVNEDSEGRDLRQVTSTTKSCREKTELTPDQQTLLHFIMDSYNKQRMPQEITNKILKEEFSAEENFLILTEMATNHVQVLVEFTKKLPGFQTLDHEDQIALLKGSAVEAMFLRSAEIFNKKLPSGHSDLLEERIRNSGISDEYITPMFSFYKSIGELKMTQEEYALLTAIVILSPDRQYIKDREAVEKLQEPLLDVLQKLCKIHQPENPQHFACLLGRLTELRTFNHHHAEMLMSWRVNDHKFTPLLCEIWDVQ

Experiment [11] in a line: ATG_M_32_CIS: Attagene CIS-FACTORIAL HepG2 Assay for M32 Transcription Factor (Internal Marker) (AID 2282949).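 Further: background control marker of the multiplexed CIS panel rather than a real target.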 The settings on record: HepG2 Attagene cis-factorial M32 reporter, mRNA; actives raise or lower the signal. Summed up:
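Following 24 h chemical exposure of HepG2 cells transiently expressing cis-promoter reporter constructs, reporter transcript levels were determined by RT-PCR with fluorescent labelling and capillary electrophoresis, then fitted bidirectionally against DMSO.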

Experiment [12] is described as follows: ATG_M_06_CIS: Attagene CIS-FACTORIAL HepG2 Assay for M06 Transcription Factor (Internal Marker) (AID 2282950). Particulars: HepG2 Attagene CIS-FACTORIAL M06 internal marker reporter; actives raise or lower the signal. In short, it runs like this:
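Internal background marker within multiplexed cis-reporter HepG2 system. Cells transiently transfected, dosed 24 h; reporter mRNA measured by RT-PCR, HpaI digestion and capillary electrophoresis. Bidirectional fit relative to DMSO.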

The target of experiment [13] is Hypoxia-inducible factor 1-alpha (Homo sapiens) (UniProt Q16665). Briefly: ATG_HIF1a_CIS: Attagene CIS-FACTORIAL HepG2 Assay for human Hypoxia Inducible Factor 1 (HIF1A) (AID 2282951). The settings on record: HepG2 Attagene cis-factorial HIF1a reporter transcription; actives raise or lower the signal. In short, it runs like this:
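In this multiplexed cell assay, HepG2 cells bearing transfected cis reporters are dosed for 24 h and reporter mRNA is read by RT-PCR plus capillary electrophoresis; signal increases and decreases are both scored against DMSO.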

In experiment [14] the target is Hepatocyte nuclear factor 6 (Homo sapiens) (UniProt Q9UBC0). Briefly: ATG_HNF6_CIS: Attagene CIS-FACTORIAL HepG2 Assay for human Hepatocyte Nuclear Factor 6 (HNF6) (AID 2282952). The settings on record: HepG2 Attagene cis-factorial HNF6 reporter transcription; actives raise or lower the signal. In short, it runs like this:
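HepG2 cells transiently transfected with cis-element-driven multiplexed reporter units measuring endogenous transcription factor activity. After 24 h exposure, reporter mRNA quantified by RT-PCR, FAM-labelled fragments and capillary electrophoresis; bidirectional fitting versus DMSO.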

The target of experiment [15] is Heat shock factor protein 1 (Homo sapiens) (UniProt Q00613). Briefly: ATG_HSE_CIS: Attagene CIS-FACTORIAL HepG2 Assay for human Heat Shock Transcription Factor 1 (HSE) (AID 2282953). Particulars: HepG2 HSE cis-reporter, Attagene RNA transcription; actives raise or lower the signal. In short, it runs like this: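 HepG2 cells transfected with cis-promoter reporter units sensing endogenous transcription factor activity; reporter mRNA quantified 24 h post-dose by RT-PCR and capillary electrophoresis of 6-FAM-labelled products. Bidirectional fitting against DMSO.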
Heat shock factor protein 1 (Homo sapiens), sequence (Q00613 whole entry, looked up): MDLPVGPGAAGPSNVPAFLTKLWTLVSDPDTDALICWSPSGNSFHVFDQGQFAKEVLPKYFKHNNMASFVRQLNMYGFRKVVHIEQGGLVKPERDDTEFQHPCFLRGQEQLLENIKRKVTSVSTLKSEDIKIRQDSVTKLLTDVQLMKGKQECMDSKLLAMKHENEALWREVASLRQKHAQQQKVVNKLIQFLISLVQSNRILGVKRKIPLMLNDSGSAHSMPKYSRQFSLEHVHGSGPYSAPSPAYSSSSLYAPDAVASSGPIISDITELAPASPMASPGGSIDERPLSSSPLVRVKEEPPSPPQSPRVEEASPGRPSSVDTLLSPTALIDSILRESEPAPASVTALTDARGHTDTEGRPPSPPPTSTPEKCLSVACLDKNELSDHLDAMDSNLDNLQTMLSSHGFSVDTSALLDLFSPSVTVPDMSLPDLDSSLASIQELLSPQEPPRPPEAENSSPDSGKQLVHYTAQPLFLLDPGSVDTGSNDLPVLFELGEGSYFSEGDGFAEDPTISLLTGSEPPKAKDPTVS

Experiment [16] is described as follows: ATG_MRE_CIS: Attagene CIS-FACTORIAL HepG2 Assay for human Metal Responsive Element (MRE) (AID 2282954). The settings on record: HepG2 MRE cis-reporter transcription, Attagene multiplex; actives raise or lower the signal. Summed up:
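After a 24 h chemical exposure, transiently transfected HepG2 cells yield RNA whose reporter sequences are amplified, FAM-labelled and sized by capillary electrophoresis. Curves are fitted bidirectionally relative to DMSO.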

The nature of experiment [17]: ATG_PBREM_CIS: Attagene CIS-FACTORIAL HepG2 Assay for human Phenobarbital-responsive Enhancer Module (PBREM) (AID 2282955). The settings on record: HepG2 PBREM cis-reporter, Attagene multiplexed transcription; actives raise or lower the signal. Summed up:
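After a 24 h incubation with test chemical, transfected HepG2 cells yield total RNA; reporter-specific RT-PCR products are fluorescently labelled, HpaI-digested and resolved by capillary electrophoresis against ROX size standards.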

Experiment [18] in a line: ATG_GRE_CIS: Attagene CIS-FACTORIAL HepG2 Assay for human Glucocorticoid Response Elements (GRE) (AID 2282947). Particulars: HepG2 GRE cis-reporter, Attagene multiplex mRNA; actives raise or lower the signal. In short, it runs like this: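 Assay uses human hepatoma HepG2 cells transfected with cis-promoter reporter units, exposed 24 h. mRNA from reporters detected by RT-PCR plus capillary electrophoresis; DMSO serves as negative control and baseline.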

Experiment [19] in a line: ATG_ISRE_CIS: Attagene CIS-FACTORIAL HepG2 Assay for human Interferon Regulatory Factor 1 (IRF1) binding to an Interferon-Stimulated Response Element (ISRE) (AID 2282948). The settings on record: HepG2 ISRE cis-reporter (Attagene), mRNA transcription readout; actives raise or lower the signal. Summed up:
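Transiently transfected HepG2 cells carrying cis-element reporter units, dosed 24 hours. Reporter mRNA quantified by RT-PCR, fluorescent primer extension, HpaI digestion and capillary electrophoresis. Bidirectional fitting relative to DMSO.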

The nature of experiment [20]: ATG_ERE_CIS: Attagene CIS-FACTORIAL HepG2 Assay for Estrogen Response Element (ERE) (AID 2282940). The settings on record: HepG2 ERE cis-reporter, Attagene RNA transcript; actives raise or lower the signal. Summed up:
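HepG2 cells transiently transfected with multiplexed cis-element reporter units, measuring endogenous transcription factor activity; ERE reporter mRNA quantified after 24 h exposure by RT-PCR, fluorescent labelling, HpaI digestion and capillary electrophoresis. Bidirectional change versus DMSO.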

Calls of active or inactive are those of the source. How the source made its calls: active means hit-call score of the fitted dose curve at least 0.9, where 1 is the maximum; inactive means score below 0.9.

Hepatocyte nuclear factor 6 (Homo sapiens), sequence (Q9UBC0 whole entry, looked up, the tested form may be a part): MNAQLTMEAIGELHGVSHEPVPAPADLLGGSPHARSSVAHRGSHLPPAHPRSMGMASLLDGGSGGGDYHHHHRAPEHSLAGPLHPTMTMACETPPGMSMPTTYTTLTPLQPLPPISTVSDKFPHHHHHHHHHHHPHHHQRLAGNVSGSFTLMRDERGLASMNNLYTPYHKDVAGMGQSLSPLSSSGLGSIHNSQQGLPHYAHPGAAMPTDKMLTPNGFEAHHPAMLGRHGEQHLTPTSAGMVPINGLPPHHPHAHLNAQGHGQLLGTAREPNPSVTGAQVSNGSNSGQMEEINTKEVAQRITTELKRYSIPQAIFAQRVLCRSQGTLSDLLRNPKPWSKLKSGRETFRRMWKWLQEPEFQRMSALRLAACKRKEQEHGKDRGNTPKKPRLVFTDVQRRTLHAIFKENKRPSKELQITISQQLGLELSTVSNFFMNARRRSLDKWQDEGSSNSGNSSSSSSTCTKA
Hypoxia-inducible factor 1-alpha (Homo sapiens), sequence (Q16665 whole entry, looked up): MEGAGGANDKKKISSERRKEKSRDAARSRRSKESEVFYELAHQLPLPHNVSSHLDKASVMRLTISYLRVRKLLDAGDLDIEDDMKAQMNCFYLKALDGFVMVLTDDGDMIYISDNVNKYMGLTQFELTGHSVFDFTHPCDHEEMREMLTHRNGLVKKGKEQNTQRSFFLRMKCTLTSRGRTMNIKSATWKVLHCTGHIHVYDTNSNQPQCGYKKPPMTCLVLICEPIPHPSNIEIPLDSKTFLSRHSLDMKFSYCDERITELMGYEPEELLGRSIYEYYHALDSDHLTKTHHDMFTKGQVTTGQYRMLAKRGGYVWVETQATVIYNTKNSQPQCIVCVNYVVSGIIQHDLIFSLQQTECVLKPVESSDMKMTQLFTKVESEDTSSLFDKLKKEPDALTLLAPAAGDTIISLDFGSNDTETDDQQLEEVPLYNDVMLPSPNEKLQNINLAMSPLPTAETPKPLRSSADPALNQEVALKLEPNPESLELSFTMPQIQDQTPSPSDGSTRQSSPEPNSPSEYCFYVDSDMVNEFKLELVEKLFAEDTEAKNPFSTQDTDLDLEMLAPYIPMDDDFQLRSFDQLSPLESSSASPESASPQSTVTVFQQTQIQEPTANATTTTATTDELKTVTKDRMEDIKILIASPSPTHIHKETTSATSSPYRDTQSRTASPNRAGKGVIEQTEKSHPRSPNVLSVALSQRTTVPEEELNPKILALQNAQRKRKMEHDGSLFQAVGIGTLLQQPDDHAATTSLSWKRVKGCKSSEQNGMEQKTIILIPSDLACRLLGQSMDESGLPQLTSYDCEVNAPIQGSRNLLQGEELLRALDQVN

For the compound `COc1cccc(C(=O)NN(C(=O)c2cc(C)cc(C)c2)C(C)(C)C)c1C`, the result in experiment [1], in experiment [2], in experiment [3], in experiment [4], in experiment [5] and in experiment [6] was inactive. Also, the result in [8], in [9], in experiment [10], in experiment [11], in [12] and in experiment [13] was inactive. Besides, the call in experiment [14], in experiment [15] and in [16] was inactive. Moreover, the AC50 in experiment [7] was 12.9 µM (active); in experiment [17], 3.46 µM (active).

Take `COP(=O)(OC)C(O)C(Cl)(Cl)Cl` (stereo not given): the result in experiment [1], in experiment [2], in experiment [4], in [5], in experiment [6] and in experiment [7] was inactive. Besides, the compound was classed as inactive in [8], in [9], in experiment [10], in [18], in experiment [11] and in [12]. In addition, the result in experiment [14], in [15] and in experiment [17] was inactive. The AC50 in experiment [3] is 67.3 µM (active); in experiment [16] it was 31.5 µM (active).

Turning to `COc1ccc(C(=CC(=O)N2CCOCC2)c2ccc(Cl)cc2)cc1OC`, the result in [1], in experiment [2], in [4], in [6], in experiment [7] and in experiment [8] was inactive. The compound was classed as inactive in experiment [9], in experiment [10], in experiment [18], in experiment [19], in [11] and in [12]. Moreover, the call in [14] and in experiment [15] was inactive. In addition, the half-maximal activity concentration (AC50) is 28.4 µM (active) in experiment [3], 23.2 µM (active) in experiment [5], 30.7 µM (active) in experiment [16] and 24.9 µM (active) in experiment [17].

As to `CNC(=O)ON=C(SC)C(=O)N(C)C`, the result in [1], in experiment [2], in experiment [3], in experiment [4], in experiment [5] and in experiment [6] was inactive. Also, the compound was called inactive in experiment [7], in experiment [8], in experiment [9], in experiment [11], in experiment [12] and in experiment [14]. For the same compound, the compound was classed as inactive in experiment [15], in experiment [16] and in experiment [17]. In addition, in experiment [20], the AC50 was 15.7 µM (active).

Take `CNc1cnn(-c2cccc(C(F)(F)F)c2)c(=O)c1Cl`: the outcome in experiment [1], in experiment [2], in experiment [3], in experiment [4], in experiment [5] and in experiment [6] was inactive. Besides, the compound was called inactive in experiment [7], in experiment [8], in experiment [9], in experiment [10], in experiment [18] and in experiment [11]. Further, the compound was classed as inactive in experiment [12], in experiment [14], in experiment [16] and in experiment [17]. Moreover, in experiment [15], the half-maximal activity concentration (AC50) was 10.4 µM (active).

With `COP(=O)(OC)SCn1c(=O)oc2cc(Cl)cnc21`, the outcome in experiment [1], in experiment [2], in experiment [3], in experiment [4], in experiment [20] and in experiment [5] was inactive. Moreover, the compound was classed as inactive in experiment [6], in experiment [7], in experiment [8], in [9], in experiment [18] and in experiment [19]. Also, the compound was called inactive in experiment [11], in [12], in [13], in [14], in experiment [15] and in experiment [16]. Further, the result in experiment [17] was inactive.

Regarding `CCOP(=O)(SC(C)CC)N1CCSC1=O` (stereo not given), the result in [1], in experiment [2], in [3], in [4], in experiment [5] and in experiment [6] was inactive. For the same compound, the compound was classed as inactive in [7], in experiment [8], in [9], in [19], in [11] and in experiment [12]. For the same compound, the outcome in [14], in [15], in [16] and in [17] was inactive.

(Values after PubChem BioAssay (EPA / NIEHS).)
